According to PubChem BioAssay (NCATS):
“And” between values parts separate entries of the source, which are not always exact repeats. Equal values may be shown once. Inconclusive results are not listed. A call without a number means that no potency is given here. More than one record can exist for a structure, and the calls need not agree. The source made the active and inactive calls. Calls follow the shape of the dose curve; as a rule, active = well fitted inhibition curve with a large enough effect; inconclusive = small, poorly fitted or top-dose-only effect; inactive = no such curve, though single readings can be large or run the other way.

Experiment: Primary qHTS for inhibitors of nuclear receptor binding SET domain protein 2 (NSD2) in an RCH-ACV wild type WT cells (2C) (AID 1645877); also: nearly all actives have a fitted effect of over 70% in size
Settings: RCH-ACV (leukaemia line) NSD2 WT (2C) viability, CellTiter-Glo, 72 h; series mostly up to 44.9 µM
Potency is read from the fitted curve at half-maximal effect.

| SMILES | Potency | activity change, negative = cell killing |
| --- | --- | --- |
| C/C(=C\C1CCC(C)C2CCC3(C)OC123)C(=O)O (configuration not stated) | inactive | – |
| C=C1C2(C)CC3C4(C)OC(C5OC56C4=CC(=O)OC6(C)C)C3(C)C13C(=O)OC(C)C3(O)C2=O (configuration not stated) | inactive | – |
| CC1=C(CO)CC(C(C)C2CCC3C4CC=C5CC(OC6OC(COC7OC(CO)C(O)C(O)C7O)C(O)C(O)C6O)CC(O)C5(C)C4CCC23C)OC1=O (configuration not stated) | inactive | – |
| O=C(O)c1cc(O[C@@H]2O[C@H](CO)[C@@H](O)[C@H](O)[C@H]2O)ccc1O | inactive | – |
| Cc1noc2c1-c1ccccc1C(c1ccc(Cl)cc1)=N[C@H]2CC(N)=O | inactive and 525 nM (active) | – |
| CC(/C=C/C=C(\C)C(=O)O[C@@H]1O[C@H](CO[C@@H]2O[C@H](CO)[C@@H](O)[C@H](O)[C@H]2O)[C@@H](O)[C@H](O)[C@H]1O)=C\C=C\C=C(C)\C=C\C=C(/C)C(=O)O[C@@H]1C[C@](O)(C(=O)O)C[C@@H](O)[C@H]1OC(=O)/C=C/c1ccc(O)c(O)c1 | – | -16.8% [at 9.23 µM] (inactive) |
| C=C(CCO)C(=O)OCC1OCC(OC(=O)C(=C)CCO[C@@H]2O[C@H](COC(=O)C(=C)CCO[C@@H]3O[C@H](CO)[C@@H](O)[C@H](O)[C@H]3O)[C@@H](O)[C@H](O)[C@H]2O)C(O)C1O (some centres not stated) | inactive | – |
| C=C(C(=O)O)C1CC(OC(=O)CC(C)CC)C2(C)CCCC(=C)C2C1 (configuration not stated) | inactive | – |
| CC1=CC(=O)C(=C(C)C)CC2C(C)(O)CCC12O (configuration not stated) | inactive | – |
| COC(=O)C(CC1(O)c2ccccc2N2C(=O)C(C)(C)N(O)C21)n1cnc2ccccc2c1=O (configuration not stated) | inactive | – |
| C=CCC1=C[C@]2(OC)[C@H](C)[C@@H](c3ccc(OC)c(OC)c3)O[C@]2(OC)CC1=O | inactive | – |
| COc1cc2c(cc1O)C(c1ccc(O)cc1)C(C)C(C)C2 (configuration not stated) | 18.3 µM (active) | – |
| COC(=O)C1=CO[C@@H](O[C@@H]2O[C@H](CO)[C@@H](O)[C@H](O)[C@H]2O)[C@H]2[C@@H]1[C@H](O)C[C@]2(C)O | inactive | – |
| CC1(C)CC[C@]2(C(=O)O)CC[C@]3(C)C(=CCC4[C@@]5(C)C(=O)C[C@H](O)[C@@](C)(CO)C5CC[C@]43C)[C@@H]2C1 (some centres not stated) | inactive | – |
| CC(CCc1ccc(O)cc1)O[C@@H]1O[C@H](CO[C@@H]2OC(CO)[C@H](O)[C@H]2O)[C@@H](O)[C@H](O)[C@H]1O (some centres not stated) | inactive | – |
| Cn1cc(Nc2cnccc2C(=O)O)c2cccnc21 | inactive | – |
| C/C=C1/[C@H](O[C@@H]2O[C@H](CO)[C@@H](O)[C@H](O)[C@H]2O)OC=C(C(=O)OC)[C@H]1CC(=O)OCCc1ccc(OC(=O)C[C@@H]2C(C(=O)OC)=CO[C@@H](O[C@@H]3O[C@H](CO)[C@@H](O)[C@H](O)[C@H]3O)/C2=C/C)cc1 | – | -15% [at 9.23 µM] (inactive) |
| CC(=O)[C@@H]1C[C@H](C(C)(C)O[C@@H]2O[C@H](CO)[C@@H](O)[C@H](O)[C@H]2O)CC[C@@]2(CO)OC(=O)C[C@@H]12 | inactive | – |
| C/C=C(/C)C(=O)OC1C(OC(C)=O)C23C(O)OC4(CCC5C6(C)CCC(OC7OC(C(=O)O)C(O)C(OC8OC(CO)C(O)C(O)C8OC8OC(C)C(O)C(O)C8OC8OCC(O)C(O)C8O)C7OC7OC(CO)C(O)C(O)C7O)C(C)(C)C6CCC5(C)C4(C)CC2OC(C)=O)C3CC1(C)C (configuration not stated) | – | 3.76% [at 9.23 µM] (inactive) |
| CCCO[C@@H]1O[C@H](CO)[C@@H](O)[C@H](O)[C@H]1O[C@@H]1OC[C@@H](O)[C@H](O)[C@H]1O | inactive | – |
| CC(=O)OC1C(O)/C(C)=C\C2C(OC(=O)c3ccccc3)C(C)CC2(OC(C)=O)C(OC(C)=O)C(C)/C=C/C(C)(C)C1OC(C)=O (configuration not stated) | inactive | – |
| OC[C@H]1O[C@@H](OCc2ccccc2)[C@H](O)[C@@H](O)[C@@H]1O | inactive | – |
| O=C(CCc1ccccc1)c1c(O)c([C@@H]2O[C@H](CO)[C@@H](O)[C@H](O)[C@H]2O)c(O)c([C@@H]2O[C@H](CO)[C@@H](O)[C@H](O)[C@H]2O)c1O | inactive | – |
| CC(C)(O)C(O)C(=O)OCc1ccc(O[C@@H]2O[C@H](CO)[C@@H](O)[C@H](O)[C@H]2O)cc1 (some centres not stated) | inactive | – |
| C/C=C(\C)C(=O)OCC1OC(OCC2OC(OC3(CO)OC(CO)C(O)C3O)C(O)C(O)C2O)C(O)C(O)C1O (configuration not stated) | inactive | – |
| CC(C)c1ccc2c(c1)[C@H](O)CC1[C@@](C)(C(=O)O)CCC[C@]21C (some centres not stated) | inactive | – |
| O=C1C(Cl)=C(N2CCOCC2)C(=O)N1c1ccc(Cl)c(Cl)c1 | 8.93 µM (active) | – |
